An excerpt weighted towards active compounds, which were near 21% of everything screened.
Pf growth 96h: P. falciparum growth inhibition at 96 hour, primary screen for plastid delayed-death inhibitors. P. falciparum luciferase reporter growth, 96 h. Potency, µM (series often up to 28.7 µM), inactives show at the highest dose activity change, negative = inhibition, usual class: inhibitors. 6.9% of 320,000 active; also: potency is read from the fitted curve at half-maximal effect; % is scaled to controls: 0 for no effect and ±100 for the full control effect
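Plates of compound plus infected erythrocytes (2% hematocrit, 0.05% parasitemia final) incubate 96 hours, 37 C, 5% CO2. Detection reagent added; reduced luminescence from the parasites' luciferase reporter flags inhibition.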
Pf growth 48h: inhibits P. falciparum growth in the first generation, 48 h; P. falciparum luciferase growth in erythrocytes, 48 h; 5.9% of 310,000 active; Potency, µM (highest dose often 28.7 µM), without a hit: top-dose activity change, negative = inhibition, most hits filed as inhibitors; AID 504832; also: potency is read from the fitted curve at half-maximal effect; % is scaled to controls: 0 for no effect and ±100 for the full control effect
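Cell-based growth assay: transgenic P. falciparum expressing firefly luciferase, cultured in red cells within RPMI 1640 containing 0.5% w/v Albumax, 24 mM bicarbonate and gentamycin. A drop in luciferase activity indicates inhibition.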
Cycloheximide cs: counter-screen hit for Shiga toxin inhibitors, cycloheximide. 12% of 300,000 active. max response, %. cell reporter, cycloheximide protein synthesis inhibition counterscreen; in the data active = max response mostly above about 13%, no sharp cut-off; inactive = mostly below about 14%; also: read at 38.3 µM for the half of the compounds with a filed dose; 0% is about no effect
HCV inhibitor: blocks hepatitis C virus; Huh7.5.1 HCVcc-Cre infection, luciferase reporter, 44 h; Potency, µM (top dose mostly 41.8 µM), for the others: at the top dose activity change, negative = inhibition, usual class: inhibitors; 3.4% of 340,000 active; AID 651820; also: potency is read from the fitted curve at half-maximal effect; % is scaled to controls: 0 for no effect and ±100 for the full control effect
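Seed cells (1,000/well) for 4 h; treat with compound and infect with HCVcc-Cre, moi about 0.5. Incubate 44 h, then detect luciferase activity.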
HCMV antiviral: blocks human cytomegalovirus replication | HFF cells, HCMV-luciferase reporter, 72 h; stronger effect = lower value | activity change, negative = inhibition, % at 57.5 µM | 4.5% of 410,000 active; in the data active = activity change below about -60%; inconclusive = no clear call, values can overlap the other calls; inactive = above about -39%; also: % is scaled to controls: 0 for no effect and ±100 for the full control effect
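Cell-based, HFFs, 1000 cells/well, 16 h 37C; cpds in DMSO + HCMV-luc, MOI 1 PFU/cell; 72 h 37C; OneGlo luminescence after 5 min RT; norm. to buffer vs Salinomycin 10uM.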
Shiga inhibitor: blocks Shiga toxin action in Vero cells | 9.2% of 290,000 active | Vero cells, Shiga toxin protein synthesis inhibition reporter | inhibition, % at 38.7 µM; in the data active = inhibition mostly above about 28%, no sharp cut-off; inactive = mostly below about 43%; also: 0% is about no effect
Starred values were filed as active, the others as inactive; ? = inconclusive; / = no result given; + = active, no number; ! = not active in a repeat; [ ] = remark or other dose. Unless noted, calls follow the shape of the dose curve; as a rule, active = well fitted inhibition curve with a large enough effect; inconclusive = small, poorly fitted or top-dose-only effect, or another doubt; inactive = no such curve, though single readings can be large or run the other way.

SMILES	Pf growth 96h	Pf growth 48h	Cycloheximide cs	HCV inhibitor	HCMV antiviral	Shiga inhibitor
CCOC(=O)c1ccc2nc(Nc3nc4ccc(F)cc4s3)sc2c1	24%	99%	150*	11%	-91*	147*
CCOc1ccc2[nH]c3c(NCCc4ccc(OC)c(OC)c4)ncnc3c2c1	3.7µM*	4.7µM*	1	13µM*	-66*	7
CCc1ccc(NC(=O)CSc2nnc(Cc3cccn3C)n2-c2ccc(OC)cc2)cc1	8.3µM*	?	-2	5%	13	-2
Cc1cc(C(=O)COC(=O)c2ccc3c(c2)OCO3)c(C)n1CC1CCCO1 (stereo unspecified)	331%	281%	40*	2%	-26	147*
COc1ccc(NC(=S)NC(NC(=O)c2cccc(C)c2)C(Cl)(Cl)Cl)c([N+](=O)[O-])c1 (stereo unspecified)	-19%	3.3µM*	-1	?	-11	-4
CSCC[C@@H](C(=O)Nc1ccc2c(c1)OCCO2)N1Cc2ccccc2C1=O	?	/	27*	1%	107	59
Cc1oc(-c2ccccc2Cl)nc1CSCC(=O)N1CCCC1	54%	-19%	8	?	-78*	25
CCCCCCNC(=O)c1ccc(Br)o1	-3%	?	33*!	4%[8.37 µM]	36	+!
Cc1ccccc1CNCCCSc1nnnn1-c1ccccc1	/	/	/	/	-5	/
NC(=O)N=Nc1c(O)[nH]c2ccc([N+](=O)[O-])cc12	-20%	8%	1	5%	-20	-2
CC(=O)c1cccc(NC(=O)c2ccc(C)c(S(=O)(=O)N3CCOCC3)c2)c1	2%	?	1	-25%	1	2
COCCOC(=O)c1c(C)oc2ccc(OC(=O)c3c(OC)cccc3OC)cc12	-9%	?	1	7.9µM*	-10	9
O=C(CSc1ccccc1)N1CCC2(CC1)OCCO2	/	153%	36*	12%	11	54*
COc1ccc(-c2nn(-c3ccccc3)cc2/C=N/NC(=S)NC(C)C)cc1OC	?	?	1	?	-2	-10
Cc1ccc(NS(=O)(=O)c2cc3[nH]c(=O)c(=O)[nH]c3cc2C)cc1N(C)C	/	/	/	/	8	/
COc1cc(C2C(C#N)=C(N)Oc3n[nH]c(C)c32)ccc1OC(=O)c1ccccc1 (stereo unspecified)	17µM*	3%	-4	21%	-21	-11
CCCCc1oc2ccccc2c1C(=O)c1cc(I)c(OCCN(CC)CC)c(I)c1	4.1µM*	8.3µM*	-5	4%[8.37 µM]	-63*	-10
CC(=O)c1ccc(NS(=O)(=O)c2ccc3[nH]c(=O)[nH]c3c2)cc1	/	/	/	/	0	/
Cc1cc(C)n(CC(=O)N/N=C/c2cccs2)n1	6%	-15%	40*	33%	-28	79*
O=C(CSc1ccccc1)NCCCc1ccccc1	15µM*	6%	9	-1%	54	11
COc1ccc(CCNC(=O)c2cc(=O)c3cc(C)c(C)cc3o2)cc1OC	/	/	/	/	-10	/
COc1ccc(S(=O)(=O)c2nnn(-c3ccccc3Cl)c2N)cc1	?	-17%	1	5%	?	-4
O=C(CSc1nnc(-c2ccccc2Cl)n1Cc1ccco1)Nc1ccc2c(c1)OCCO2	/	?	13*	-26%	0	4
COC(=O)Nc1ccc(SCC(=O)c2ccccc2)cc1	35%	31%	51*	7%	11	62*
CN(C)c1ccc(/C=N/NC(=O)c2ccc(-n3cnnn3)cc2)cc1	28%	13%	/	-4%	-18	/
SMILES	Pf growth 96h	Pf growth 48h	Cycloheximide cs	HCV inhibitor	HCMV antiviral	Shiga inhibitor
Cc1ccc2oc(-c3ccc(C)c(NC(=O)C(C)(C)Oc4ccc(Cl)cc4)c3)nc2c1	/	/	/	/	87	/
COc1ccc(NC(=S)N(CCN2CCOCC2)C2CCN(C(C)=O)CC2)cc1Cl	?	-2%	-2	6%	?	19
COc1ccc(OC)c(NC(=O)CCn2cccn2)c1	/	/	/	/	2	/
CCN(Cc1ccccc1)C(=O)c1oc2ccc(C)cc2c1C	?	14%	13	32%	39	48
CN(C)/C=N/C(=S)Nc1ccc(Br)cc1F	?	/	49*	3%	50	52*
Cn1cnc2c(=O)oc3ccc(S(=O)(=O)N4CCN(c5cccc(Cl)c5)CC4)cc3c21	/	/	/	/	15	/
Cn1c(N)c(C(=O)COC(=O)CSc2cccc3cccc(Cl)c23)c(=O)n(C)c1=O	17%	4%	4	9%	45	-13
Cc1csc(NC(=O)c2cc3c(C)nn(Cc4ccccc4Cl)c3s2)n1	-101%	?	42*	?	-16	73
CC(C(=O)NCCc1ccccc1)N1c2cccc3cccc(c23)S1(=O)=O (stereo unspecified)	?	-6%	-2	-12%	-25	-3
O=C(Cc1ccccc1)NC(=S)Nc1ccc2oc(-c3ccccc3F)nc2c1	30%	94%	29	7%	60	50*
O=C(N/N=C/c1cccc([N+](=O)[O-])c1)c1ccccc1-n1cccc1	0%	-12%	4	-14%	-38	28*
COc1ccccc1OCC(=O)Nc1cc(Cl)ccc1N1CCCCC1	?	10µM*	/	10µM*	?	/
COc1cc(/C=C(\C#N)c2nc3ccc(C)cc3[nH]2)ccc1OCc1ccc(C)cc1	/	/	/	/	3	/
COc1ccc(-c2csc3ncnc(NCCCO)c23)cc1	?	-8%	-2	?	-68*	-6
CC(C)(C)[C@H]1C=C(C(N)=O)O[C@@H](OCc2ccc(CO)cc2)C1	0%	0%	13*	-4%	15	40
CC(=O)c1cccc(NC(=O)C2Cc3c(-c4ccccc4Oc4ccccc4)ccnc3O2)c1 (stereo unspecified)	/	/	/	/	-66*	/
O=C(c1cc2sccc2n1Cc1ccccc1)N1CCCc2ccccc21	/	?	41*	?	25	135*
O=S(=O)(Nc1nc2ccccc2nc1N1CCN(c2ccccn2)CC1)c1ccc(Cl)cc1	/	43%	15*	-1%	35	38
CC(=O)c1ccc(OCCCCOc2ccc(C(C)=O)cc2)cc1	-3%	-10%	-3	9%	2	-15
COc1ccc(Cc2c(-c3ccc(C)cc3)nc3c(C)cc(Br)cn23)c(C)c1	/	/	/	/	36	/
CCOc1ccc(N=Nc2c(C)[nH]n(-c3ccccc3)c2=O)cc1	-25%	24%	-3	11%	24	/
CCN(CC)CCNc1ncnc2c1sc1nc(N3CCOCC3)c3c(c12)CCCC3	?	9.3µM*	-1	?	-10	-6
NC(=O)c1ccccc1NC(=O)COC(=O)C1(c2ccccc2)CC1	-14%	?	/	-9%	-31	/

Source: PubChem
